A selection: hits, their analogues and other compounds. The true share with any hit is near 3.7%.
miR-21 act: qHTS Assay for Modulators of miRNAs and/orActivators of miR-21; Potency, µM (series often up to 38.3 µM), inactives show top-dose activity change, positive = activation, usual class: activators; HeLa miR-21 FLuc reporter, luciferase, 48 h; 340,000 tested, under 10 active;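 note: % of control where 0% means no effect; miR-21 action dims this reporter so a rising signal means less miR-21 action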
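HeLa cells stably expressing CMV-driven firefly luciferase with a downstream miR-21 binding sequence, endogenously expressing miR-21, were treated with titrations (up to about 40uM final) for 48 hours at 37 degree Celsius. Luciferase luminescence was read after lysis.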
Nrf2 block: Nrf2 qHTS screen for inhibitors. A549 ARE-Fluc reporter, luciferase luminescence, 18-24 h. Potency, µM (highest dose often 46 µM), inactives show at the top dose activity change, negative = inhibition, usual class: inhibitors. actives 2.1% (n = 360,000); note: potency is the fitted concentration of half-maximal effect; % is set by controls: 0 for no effect and ±100 for the full control effect; nearly all actives have a fitted effect of over 60% in size
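A549 ARE_Fluc cells, 5000/well, 5% FBS OPTI-MEM; compounds in dose-response, 18-24 h at 37 °C/5% CO2; CellTiter-Fluor viability read (Ex 405/Em 525), then BugLite luciferase luminescence = Nrf2 activity.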
ClpP mod: qHTS Assay for Activators of ClpP. ATP-dependent Clp protease proteolytic subunit (Bacillus subtilis (strain 168)), P80244. purified B. subtilis ClpP, FRET peptide cleavage, 20 min. Potency, µM (top dose mostly 57.5 µM), for the others: at the highest dose activity change, negative = active. actives 1.9% (n = 340,000); active = well fitted falling curve with a large enough effect; inconclusive = small, poorly fitted or top-dose-only effect; inactive = no such curve, though single readings can be large or run the other way; note: potency is the fitted concentration of half-maximal effect; the source files actives as falling curves though it sought activators and does not explain the sign; nearly all actives have a fitted effect of over 65% in size
Target sequence (P80244 whole entry, looked up): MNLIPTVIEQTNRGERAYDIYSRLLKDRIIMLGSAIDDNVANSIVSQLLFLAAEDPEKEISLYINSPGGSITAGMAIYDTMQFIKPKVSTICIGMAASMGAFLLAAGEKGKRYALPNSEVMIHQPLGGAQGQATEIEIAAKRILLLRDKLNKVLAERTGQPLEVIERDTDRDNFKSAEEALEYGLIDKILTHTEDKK
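Purified B. subtilis ClpP, 10 microg/mL final in Tris/HCl pH8 with KCl, BSA, glycerol and Tween-20, cleaved an Abz/nitrotyrosine-quenched decapeptide. Fluorescence (ex 320, em 430) was read at 0 and 20 min at room temperature. Delta was normalized to 5.8 microM ADEP and DMSO/no-enzyme controls.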
TCR activator: Activators of T cell receptors: qHTS campaign | AID 504894, 2011 | Potency, µM (top dose mostly 9.22 µM), inactives show at the highest dose activation of IL-2 secretion, usual class: activators | primary human leukocytes, anti-CD3, IL-2 HTRF, 48 h | 330,000 tested, under 10 active; note: % of control where 0% means no effect
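IL-2 produced over 48 hr by a-CD3 bead-stimulated primary human leukocytes exposed to compounds was detected with a homogeneous time-resolved FRET immunoassay, 665nm acceptor signal after 320nm excitation.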
Nrf2 activator: qHTS of Nrf2 Activators | AREc32 ARE-luciferase reporter (MCF7-derived line), luminescence, 24 h | Potency, µM (top dose mostly 46.1 µM), inactives show at the highest dose activation, hits mostly activators | actives 0.31% (n = 410,000) | AID 624171, 2012; note: potency is the fitted concentration of half-maximal effect; % of control where 0% means no effect; nearly all actives have a fitted effect of over 65% in size
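For detection, Steady-Glo was added and plates sat 30 min at RT; before that, AREc32_Fluc cells grown overnight in OPTI-MEM/5% FBS had been treated with 23 nL compound for 24 hr at 37 deg C.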
A549 tox: Nrf2 qHTS screen for inhibitors: counterscreen for cytotoxicity; A549 ARE-Fluc cells, CellTiter-Fluor viability, 18-24 h; Potency, µM (titrated, usually from 46 µM), for the others: top-dose activity change, negative = cytotoxicity, usual class: inhibitors; actives 0.16% (n = 390,000); AID 504648, 2011; note: potency is the fitted concentration of half-maximal effect; % is set by controls: 0 for no effect and ±100 for the full control effect
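A549 ARE-Fluc cells in 5% FBS OPTI-MEM, 5000 cells/well, rested 2 h then exposed to compounds in concentration-response for 18-24 h at 37 °C. Viability by CellTiter-Fluor fluorescence (Ex 405/Em 525) after 30 min; luciferase luminescence (BugLite, 15 min, RT) read afterwards.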
Starred values were filed as active, the others as inactive; ? = inconclusive; . = no result shown; ! = a repeat was not active; [ ] = dose if it differs, or a comment. Unless noted, calls come from the whole dose curve; as a rule, active = well fitted curve in the direction sought with a large enough effect; inconclusive = small, poorly fitted or top-dose-only effect, or another doubt; inactive = no such curve, though single readings can be large; an effect the other way counts as inactive or inconclusive.

SMILES | miR-21 act | Nrf2 block | ClpP mod | TCR activator | Nrf2 activator | A549 tox
CCc1c(C)nc2cc(-c3cc(OC)cc(OC)c3)nn2c1N1CCCC1 | -5% | -12% | -30% | -6% | 7% | 12%
CCN(CC)CCNc1cccc2sc3ccccc3c(=O)c12 | . | . | -3% | . | 3% | .
O=C(Nc1ccccc1)Nc1nc(Nc2cc(F)cc(F)c2)nc(NC2CCCC2)n1 | . | -23% | . | . | . | -5%
C[n+]1ccc(/C=C/c2ccc(C=S)cc2)c2ccccc21 | . | . | 3% | . | . | .
Fc1ccc2[nH]c(-c3cccs3)cc2c1 | -25% | ? | 11µM* | . | 13% | 1%
CCCCn1c(N)c(N(CC)C(=O)C2CCC2)c(=O)[nH]c1=O | . | -4% | -1% | -8% | 0% | 1%
Cc1ccc(-n2nc(CO)c(C(=O)NCCO)n2)cc1 | -20% | ? | 8.9µM* | . | 3% | -6%
COC(=O)C(=Cc1ccc(OCc2ccc([N+](=O)[O-])cc2)c(OC)c1)C(=O)OC | -40% | ? | -6% | -2% | 8.9µM* | ?
COC(=O)C1=C(C)NC2=C(C(=O)CC(C)(C)C2)C1c1ccccn1 (centres undefined) | -7% | -2% | 28µM* | 0%[46.1 µM] | 0% | -1%
Cc1ncc(CO)c(/C=N/Nc2ccc(C(F)(F)F)cn2)c1O | ? | 10µM* | . | 1% | -1% | ?
NC(c1cccc(F)c1)c1nc(-c2ccc(Cl)cc2)cs1 (centres undefined) | . | . | -3% | . | 0%[9.22 µM] | .
Cc1ccc(NC(=O)CC(=O)c2ccc([N+](=O)[O-])cc2)cc1S(=O)(=O)Nc1cccc(Cl)c1 | ? | 16µM* | -1% | -2% | 0% | ?
O=C(NCCOc1ccc(Cl)cc1)c1cccc(S(=O)(=O)N2CCCC2)c1 | . | 23µM* | 1% | 3% | -1% | 0%
COc1ccc(/C=C/c2nnc(NC(=O)COc3ccccc3)s2)cc1 | -6% | 10% | . | 1% | 0% | 3%
Cc1ccc(NC(=O)CSc2nnc(-c3ccco3)c(-c3ccco3)n2)cc1 | 10% | ? | 0% | -1% | ? | ?
Cc1cc(C)cc(OC(C)C(=O)Nc2c(C(=O)c3ccccc3)oc3ccccc23)c1 (centres undefined) | 0% | -10% | ? | . | 0% | -2%
CC(C)Sc1nc(NCc2ccco2)c2c3c(sc2n1)COC(C)(C)C3 | -45% | ? | 28µM* | 0% | ? | 0%
CCCNC(=O)Cn1c(=O)c2cccn2c2cccnc21 | -2% | 30% | 4% | . | 7% | 5%
COc1ccc(OCC(=O)Nc2ccccc2N2CCCCC2)cc1 | 14% | -27% | 0% | -8% | -1% | 6%
Nc1ccccc1-c1ccccc1N | -1% | 7% | 7.9µM* | -2% | -1% | 0%
O=c1[nH]c2cc3c(cc2cc1C(c1nnnn1C1CCCCC1)N1CCSCC1)OCCO3 (centres undefined) | -13% | ? | 35µM* | -1%[46.1 µM] | 0% | -16%
Cc1cc([N+](=O)[O-])ccc1NC(=O)c1cc2ccccc2o1 | -47% | ? | -5% | . | 2% | 0%
Clc1cccc(CON/C=N/c2ncnc3sccc23)c1 | 14% | 16µM* | -3% | 0% | -1% | -4%
Cc1ccc2[nH]cc(CCNS(=O)(=O)c3ccc(F)cc3)c2c1 | -1% | 10% | 3% | 8% | -1% | 2%
Cc1ccc(C2C(/C=C3/SC(=S)NC3=O)=C(c3cccs3)Oc3ccccc32)cc1 (centres undefined) | ? | 13µM* | -3% | 0% | 12% | 10µM*
SMILES | miR-21 act | Nrf2 block | ClpP mod | TCR activator | Nrf2 activator | A549 tox
O=C(Cn1nc(-c2ccccc2Cl)ccc1=O)Nc1ccccc1-c1ccccc1 | -6% | -15% | 14µM* | 3% | 3% | -10%
Nc1c(S(=O)(=O)c2cccs2)c2nc3ccccc3nc2n1Cc1ccc2c(c1)OCO2 | 12% | ? | 14µM* | 2% | 0% | -16%
Cc1cc(C(=O)OCC(=O)N2CC(=O)Nc3ccccc32)c(C)n1-c1ccccc1 | 9% | ? | 1% | -2%[46.1 µM] | 5% | 1%
O=C(NCCCN1CCN(c2ccccc2)CC1)c1ccc2nc(CCc3ccccc3)oc2c1 | 16% | . | 1% | . | 4% | ?
Nc1c(S(=O)(=O)c2cccs2)c2nc3ccccc3nc2n1Cc1cccs1 | -1% | -11% | 32µM* | 3% | 0% | -17%
CCc1nc(NCc2ccco2)c2oc3ccccc3c2n1 | -14% | 0% | 5% | 2% | 10% | -3%
Cc1cc(NC(=O)c2sc(Nc3cccc(C(F)(F)F)c3)nc2N)no1 | 7% | 16µM* | 0% | 2% | 3% | ?
CCCOc1ccc(/C=N/NC(=O)c2ccc3c(c2)OCO3)c(OCCC)c1 | 0% | 4% | . | 1% | 0% | 2%
N#Cc1cccn1-c1nccc(-c2cccs2)n1 | -31% | ? | . | 0% | 4.5µM* | -1%
O=c1cc(COc2ncnc3ccccc23)nc2sccn12 | -3% | 6% | ? | -5% | 0% | 0%
CC(C)(C)C(=O)NC(=S)NNC(=O)c1ccc(-c2ccccc2)cc1 | 18% | 2.9µM* | 27% | 0% | -2% | ?
O=C(Nc1ccc(O)cc1)c1cc2ccccc2c(=O)s1 | -30% | 14% | . | 7% | 7% | -7%
COc1ccc(Cn2nnnc2C(c2cc3cccc(C)c3[nH]c2=O)N2CCOCC2)cc1 (centres undefined) | 0% | . | -20% | -3% | 0% | -2%
O=C(O)CCc1cc(F)c(S(=O)(=O)N2CCN(S(=O)(=O)c3ccc4c(c3)OCCO4)CC2)cc1F | . | -14% | . | . | . | -3%
O=C(NCc1ccccc1)N(Cc1nc2ccccc2c(=O)[nH]1)C1CCCC1 | 0% | ? | 14µM* | 0% | 0% | -12%
CCNC(=O)C[C@@H]1CC[C@H]2[C@@H](COC[C@H](O)CN2C(=O)C2CC2)O1 | . | . | 0% | . | . | .
c1ccc(Cn2ncc3c(NCc4ccco4)ncnc32)cc1 | 2% | ? | 2% | -1% | 4µM* | -1%
O=C(NCC1CCCO1)NC1(C(F)(F)F)Oc2ccccc2O1 (centres undefined) | -30% | ? | -4% | 1% | 16µM* | ?
Cc1cn2c(=O)c(S(=O)(=O)NCCc3ccc(Cl)cc3)c(C)nc2s1 | -3% | 5% | ? | . | -1% | 11%
COC(=O)C1=C(C)NC2=C(C(=O)CC(C)(C)C2)C1c1ccsc1 (centres undefined) | -1% | . | 28µM* | -9%[46.1 µM] | 0% | -3%
